Experimental data reported in PubChem BioAssay.
Values without a mark were called inactive. Activity calls are given as the source filed them.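 The calls were made as follows, unless noted: active = compounds that lower viability of the colon cancer cells in the luminescence readout, with no numeric limit stated; inactive = the rest.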

experiment: HCT116 colon cancer cell growth inhibition, primary screen, CellTiter-Glo luminescence, NPC library (AID 1117342;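 active = compounds that lower survival of HCT116 colon cancer cells in the luminescence readout, no numeric limit stated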); settings: at 20 µM (top of the series)

SMILES	inhibition of viability [%]
CCCCOc1ccc(CC(=O)NO)cc1	12.7
CCC(=O)O[C@H]1[C@H](O[C@@H]2[C@@H](C)[C@H](O[C@H]3C[C@@](C)(OC)[C@@H](O)[C@H](C)O3)[C@@H](C)C(=O)O[C@H](CC)[C@@](C)(O)[C@H](O)[C@@H](C)C(=O)[C@H](C)C[C@@]2(C)O)O[C@H](C)C[C@@H]1N(C)C	3.15
CC(=O)Nc1ccc(OCC(O)CNC(C)C)cc1 (stereo not drawn)	11.1
Cc1c(N(C)CS(=O)(=O)O)c(=O)n(-c2ccccc2)n1C	3
CC(=O)Nc1ccccc1	2.3
O=C(CCCCC(=O)Nc1c(I)cc(I)c(C(=O)O)c1I)Nc1c(I)cc(I)c(C(=O)O)c1I	-1.4
O=C(O)c1ccccc1C(=O)Nc1ccc(S(=O)(=O)Nc2nccs2)cc1	-16.3
Cc1c(NC(C)C)c(=O)n(-c2ccccc2)n1C	-11
CC[C@]12CCCN3CCc4c(n(c5ccccc45)[C@@](O)(C(=O)OC)C1)[C@@H]32	-43.9
Cc1cc(C)cc(OCC2CNC(=O)O2)c1 (stereo not drawn)	3.1

experiment: reduced SW480 viability measured with CellTiter-Glo, NPC library, primary (AID 1117343); settings: CellTiter-Glo luminescence; at 20 µM (top of the series)

SMILES	viability decrease (inhibition)
O=C(O)c1cc(O)c(O)c(O)c1	36.1%
Cc1c(C(N)=O)cc([N+](=O)[O-])cc1[N+](=O)[O-]	34%
Nc1ccc(S(=O)(=O)Nc2ccc(Cl)nn2)cc1	15.5%
CCCc1cc(C(N)=S)ccn1	5.3%
CCCCC(CC)CN1CN(CC(CC)CCCC)CC(C)(N)C1 (stereo not drawn)	145% (active)
C[N+]12CCC(CC1)C(OC(=O)C(O)(c1ccccc1)c1ccccc1)C2 (stereo not drawn)	22.9%
C=CCSCC1Nc2cc(Cl)c(S(N)(=O)=O)cc2S(=O)(=O)N1 (stereo not drawn)	-6.2%
Oc1c(Cl)cc(Cl)cc1Sc1cc(Cl)cc(Cl)c1O	113% (active)
CCOc1ccc(Cc2nccc3cc(OCC)c(OCC)cc23)cc1OCC	97.9% (active)
O=C1C(O)=C(O)C(=O)C(O)=C1O	27.9%
Oc1ccc(Cl)c2cccnc12	84.4% (active)
COc1ccc(C2C(=O)c3ccccc3C2=O)cc1	22.1%
C[C@@](Cc1ccc(O)c(O)c1)(NN)C(=O)O	88.8% (active)
O=C(O)c1ccccc1OP(=O)(O)O	6.6%
Nc1ccc(N=Nc2ccccc2)c(N)n1	31.9%
C=CCc1ccc(O)c(OC)c1	-11.7%
COc1ccc(-c2cc(C(F)F)nn2-c2ccc(S(N)(=O)=O)cc2)cc1F	6.3%
Cc1c(NC(=O)c2cccnc2)c(=O)n(-c2ccccc2)n1C	18.1%
COc1ccc2cc1Oc1ccc(cc1)C[C@H]1c3c(cc4c(c3Oc3cc5c(cc3OC)CCN(C)[C@@H]5C2)OCO4)CCN1C	123% (active)

SMILES	viability decrease (inhibition)
CN1CCCN=C1COC(=O)C(O)(c1ccccc1)C1CCCCC1 (stereo not drawn)	67.3% (active)
O=C(OCC(O)CO)c1ccccc1Nc1ccnc2cc(Cl)ccc12 (stereo not drawn)	53.8% (active)
Cc1cc(=O)[nH]c(=S)[nH]1	11.6%
COc1cccc(OC)c1C(=O)N[C@@H]1C(=O)N2[C@@H]1SC(C)(C)[C@@H]2C(=O)O	17.4%
O=C1c2cccc(O)c2C(=O)c2c(O)cccc21	52.4% (active)
CC(=O)N(O)CCCCCNC(=O)CCC(=O)N(O)CCCCCNC(=O)CCC(=O)N(O)CCCCCN	21%
CC1(C)O[C@@H]2C[C@H]3[C@@H]4C[C@H](F)C5=CC(=O)CC[C@]5(C)[C@H]4[C@@H](O)C[C@]3(C)[C@]2(C(=O)CO)O1	-2.1%
COc1cc(NS(=O)(=O)c2ccc(N)cc2)ncn1	-10.6%
Cc1onc(-c2ccccc2)c1C(=O)N[C@@H]1C(=O)N2[C@@H]1SC(C)(C)[C@@H]2C(=O)O	-4.9%
CCCCOc1ccc(CC(=O)NO)cc1	35.2%
CCC(=O)O[C@H]1[C@H](O[C@@H]2[C@@H](C)[C@H](O[C@H]3C[C@@](C)(OC)[C@@H](O)[C@H](C)O3)[C@@H](C)C(=O)O[C@H](CC)[C@@](C)(O)[C@H](O)[C@@H](C)C(=O)[C@H](C)C[C@@]2(C)O)O[C@H](C)C[C@@H]1N(C)C	13.9%
CC(=O)Nc1ccc(OCC(O)CNC(C)C)cc1 (stereo not drawn)	26.9%
Cc1c(N(C)CS(=O)(=O)O)c(=O)n(-c2ccccc2)n1C	23.9%
CC(=O)Nc1ccccc1	25.2%
O=C(CCCCC(=O)Nc1c(I)cc(I)c(C(=O)O)c1I)Nc1c(I)cc(I)c(C(=O)O)c1I	7.4%
O=C(O)c1ccccc1C(=O)Nc1ccc(S(=O)(=O)Nc2nccs2)cc1	20.3%
Cc1c(NC(C)C)c(=O)n(-c2ccccc2)n1C	-10%
CC[C@]12CCCN3CCc4c(n(c5ccccc45)[C@@](O)(C(=O)OC)C1)[C@@H]32	0.1%
Cc1cc(C)cc(OCC2CNC(=O)O2)c1 (stereo not drawn)	13.1%
